From PubChem BioAssay (NCATS) come the findings set out here.

Records with an inconclusive call do not appear. Calls of active or inactive are those of the source. Unless noted, calls follow the shape of the dose curve; as a rule, active = well fitted cell-killing curve with a large enough effect; inconclusive = small, poorly fitted or top-dose-only effect; inactive = flat fitted curve, though single readings scatter.

The nature of assay [1]: Cell Viability - LYMP2-020 (AID 986).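 Also: series mostly up to about 92 µM; cells exposed to compound for 24 h at 37 °C; plate controls were DMSO only for no effect and tetraoctylammonium bromide at 92 µM for full effect; nearly all actives have a fitted effect of over 55% in size.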 A digest of the protocol: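 Seed 2500 cells per well and incubate 5 hr at 37 C. Add compounds at a concentration series and incubate 24 hr at 37 C. Add CellTiter-Glo, wait 30 min at RT, read luminescence, and fit a Hill curve for AC50.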
Assay [2] is described as follows: Cell Viability - LYMP2-022 (AID 987).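 Also: 0% = DMSO alone and full effect = tetraoctylammonium bromide at 92 µM; nearly all actives have a fitted effect of over 55% in size.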 A digest of the protocol: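 Cells were seeded at 2500 per well, rested 5 hr at 37 C, and treated with titrated compounds for 24 hr at 37 C. Cellular ATP was then quantified by luciferase luminescence, and AC50 values were derived from Hill-modelled concentration-response curves.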
The nature of assay [3]: Cell Viability - LYMP2-026 (AID 989).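 Also: cells exposed to compound for 24 h at 37 °C; % is scaled to controls: 0 for no effect and ±100 for the full control effect; nearly all actives have a fitted effect of over 50% in size.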 A digest of the protocol:
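Cells are seeded at 2500 per well and held 5 hr at 37 C. Compounds are added in concentration series for 24 hr, then CellTiter-Glo reagent is applied and luminescence read.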

Assay [4] in a line: Cell Viability - LYMP1-002 - Assay at 24 hr (AID 993). Also: % is scaled to controls: 0 for no effect and ±100 for the full control effect. A digest of the protocol: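 Acute toxicity is measured as concentration-dependent loss of cellular ATP in a human lymphoblastoid line (Coriell LYMP1-002) after 24 h treatment in complete medium. ATP is quantified by luciferase luminescence and AC50 derived by Hill modelling.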
The nature of assay [5]: Cell Viability - LYMP1-002 - Assay at 40 hr (AID 994).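 Also: 0% = DMSO only and full inhibition = 92 µM tetraoctylammonium bromide; nearly all actives have a fitted effect of over 60% in size.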 A digest of the protocol:
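Cells are plated at 2500 per well and rested 5 hr at 37 C. Compounds are added and incubated 40 hr at 37 C. CellTiter-Glo reagent is added for 30 min at room temperature before luminescence is read.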

A short description of assay [6]: qHTS Assay for Identification of Small Molecule Inducers of Hypoxia Response (AID 2120; active = well fitted curve in the direction sought with a large enough effect in the signal ratio, with a control signal flat, not every such curve was filed as active; the % refers to the signal ratio; also: 0% is about no effect). A digest of the protocol:
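Cell-based qHTS for reporter induction: hypoxia response element controlled beta-lactamase in ME-180 cells. Compounds incubated 17 h at 37 degrees C; activity from blue/green (460/530 nm) ratio, inducers ranked by AC50.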
Background: Quantitative high-throughput screening tests each substance at several concentrations.

In assay [7] the target is Estrogen receptor (Homo sapiens) (UniProt P03372). Briefly: qHTS assay for small molecule antagonists of estrogen receptor alpha signaling (AID 588513; active = well fitted curve in the direction sought with a large enough effect in the signal ratio, with a control signal flat, not every such curve was filed as active; the % refers to the signal ratio; also: % is scaled to controls: 0 for no effect and ±100 for the full control effect). The gist of the method: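 Beta-lactamase reporter, antagonist mode, HEK 293 GripTite cells; 0.5nM E2 stimulus, 18 h, 37 C; CCF4 dye 2 h RT; fluorescence. IC50 and efficacy from Hill fits, normalized to E2 and DMSO.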
Chain of Estrogen receptor (Homo sapiens) (P03372 whole entry, looked up): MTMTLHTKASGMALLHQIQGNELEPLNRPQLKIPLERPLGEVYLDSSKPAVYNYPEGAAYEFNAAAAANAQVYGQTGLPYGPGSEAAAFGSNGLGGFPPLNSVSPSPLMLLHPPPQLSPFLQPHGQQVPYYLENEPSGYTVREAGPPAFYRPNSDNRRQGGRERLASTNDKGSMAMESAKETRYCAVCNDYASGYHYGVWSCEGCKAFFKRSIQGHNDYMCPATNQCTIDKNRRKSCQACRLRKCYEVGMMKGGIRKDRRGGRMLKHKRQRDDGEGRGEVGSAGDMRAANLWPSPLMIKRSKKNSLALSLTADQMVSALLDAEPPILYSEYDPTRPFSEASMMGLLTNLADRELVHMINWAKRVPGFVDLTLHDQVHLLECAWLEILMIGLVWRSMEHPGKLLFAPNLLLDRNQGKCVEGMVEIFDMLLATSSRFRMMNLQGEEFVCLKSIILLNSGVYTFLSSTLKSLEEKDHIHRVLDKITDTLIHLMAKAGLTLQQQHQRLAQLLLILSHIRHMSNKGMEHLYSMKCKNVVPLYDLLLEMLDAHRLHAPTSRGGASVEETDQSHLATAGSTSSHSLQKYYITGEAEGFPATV
Assay [8] shares this target. The experiment in a line: qHTS assay for small molecule agonists of estrogen receptor alpha signaling (AID 588514; calls by dose curve;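 also: 0% = vehicle only and 100% = reference agonist; nearly all actives have a fitted effect of over 70% in size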). The gist of the method: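 Efficacy is expressed against 20 nM 17-beta-estradiol (100%) and DMSO basal (0%); EC50 from Hill equation. Assay: beta-lactamase reporter in ER-alpha-UAS-bla HEK 293 cells, 18 h compound incubation, CCF4 detection.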
Assay [9] addresses Bile acid receptor (Homo sapiens) (UniProt Q96RI1). The experiment in a line: qHTS assay for small molecule antagonists of farnesoid X receptor signaling (AID 588526; calls by dose curve; also: % is scaled to controls: 0 for no effect and ±100 for the full control effect). The gist of the method: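 Concentration-response titrations were fitted to the Hill equation for half-maximal inhibition and maximal response, with data normalised to 50 uM chenodeoxycholic acid and DMSO control wells. Cells: FXR-UAS-bla HEK293T, dialyzed FBS.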

Assay [10] addresses Glucocorticoid receptor (Homo sapiens) (UniProt P04150). The experiment in a line: qHTS assay for small molecule agonists of glucocorticoid receptor signaling (AID 588532; active = well fitted curve in the direction sought with a large enough effect in the signal ratio, with a control signal flat; the % refers to the signal ratio;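 also: 100% = dexamethasone at 0.1 µM and 0% = DMSO only wells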). The conditions noted are these: HeLa MMTV-bla, beta-lactamase ratio, agonist, 18 h; stronger effect = higher value; percent of dexamethasone control, DMSO zero. The gist of the method:
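Titration series, up to 92 uM, applied to GRE-bla HeLa cells for 18 h at 37 C. Detection by CCF4 FRET substrate after 2 h at RT.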

Assay [11] shares this target. The experiment in a line: qHTS assay for small molecule antagonists of glucocorticoid receptor signaling (AID 588533; active = well fitted inhibition curve with a large enough effect in the signal ratio, with a control signal flat, not every such curve was filed as active; the % refers to the signal ratio;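 also: cells stimulated with 2 nM dexamethasone as agonist; % is scaled to controls: 0 for no effect and ±100 for the full control effect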). A digest of the protocol: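 Antagonist-mode qHTS: compound titrations added to GRE-bla HeLa cells, then dexamethasone 2 nM final; 18 h, 37 C. CCF4 FRET fluorescence normalized to dexamethasone and DMSO; IC50 from Hill fit.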
A short description of assay [12]: qHTS assay for small molecule antagonists of peroxisome proliferator-activated receptor delta signaling (AID 588535; active = well fitted inhibition curve with a large enough effect in the signal ratio, with a control signal flat, not every such curve was filed as active; the % refers to the signal ratio;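 as to max response: cells co-treated with a PPAR-delta agonist as stimulator during compound exposure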). The conditions noted are these: HEK293T PPARd-UAS-bla, beta-lactamase FRET ratio, 18 h; 460 nm channel. A digest of the protocol: (§1)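 Inhibition of PPAR-delta response element-driven beta-lactamase expression is measured in HEK293T cells exposed to a compound titration series for 18 hrs at 37 C. Half-maximal inhibition comes from Hill equation fitting.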

Assay [13] deals with Peroxisome proliferator-activated receptor delta (Homo sapiens) (UniProt Q03181). The assay is described as above. The gist of the method:
as §1

Assay [14] in a line: Cell Viability - LYMP2-024 (AID 988).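 Also: plate controls were DMSO only for no effect and 92 µM tetraoctylammonium bromide for full effect; nearly all actives have a fitted effect of over 60% in size.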 A digest of the protocol:
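qHTS cytotoxicity, human lymphoblastoid line, complete medium; 24 h cpd treatment, 37 C; CellTiter-Glo ATP luminescence readout; tetraoctylammonium bromide positive control; AC50 via Hill fit.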

Assay [15] deals with Peroxisome proliferator-activated receptor gamma (Homo sapiens) (UniProt P37231). Briefly: qHTS assay for small molecule agonists of peroxisome proliferator-activated receptor gamma signaling (AID 588536; active = well fitted curve in the direction sought with a large enough effect in the signal ratio, with a control signal flat, not every such curve was filed as active; the % refers to the signal ratio;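 also: 0% = DMSO basal wells and 100% = rosiglitazone at 2 µM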). A digest of the protocol: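 Beta-lactamase reporter read-out: CCF4 fluorescence (ex 405, em 460/530 nm) after 2 h at RT. HEK293 GeneBLAzer cells were treated for 16 h at 37 C. Hill fits gave EC50 and efficacy versus 2 uM rosiglitazone (100%) and DMSO (0%).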
Chain of Peroxisome proliferator-activated receptor gamma (Homo sapiens) (P37231 whole entry, looked up): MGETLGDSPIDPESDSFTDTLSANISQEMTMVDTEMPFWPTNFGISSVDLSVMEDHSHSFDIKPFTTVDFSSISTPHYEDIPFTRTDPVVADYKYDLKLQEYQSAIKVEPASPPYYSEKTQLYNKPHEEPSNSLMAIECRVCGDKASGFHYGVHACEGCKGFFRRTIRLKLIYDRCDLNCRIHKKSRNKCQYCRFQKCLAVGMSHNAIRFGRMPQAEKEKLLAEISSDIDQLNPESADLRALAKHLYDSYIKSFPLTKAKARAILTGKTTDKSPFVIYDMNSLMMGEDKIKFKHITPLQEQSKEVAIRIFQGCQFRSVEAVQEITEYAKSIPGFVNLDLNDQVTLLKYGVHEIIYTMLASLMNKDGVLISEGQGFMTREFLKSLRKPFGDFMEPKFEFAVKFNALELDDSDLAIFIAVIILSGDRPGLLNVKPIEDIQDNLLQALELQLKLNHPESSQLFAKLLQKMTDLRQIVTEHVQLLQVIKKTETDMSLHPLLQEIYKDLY

Assay [16] deals with Vitamin D3 receptor (Homo sapiens) (UniProt P11473). The experiment in a line: qHTS assay for small molecule antagonists of vitamin D receptor signaling (AID 588541; calls by dose curve). A digest of the protocol: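 VDR-UAS-bla HEK293T cells (2000/well, 2% charcoal-stripped FBS) were treated with titrated compounds plus 1-alpha,25-dihydroxyvitamin D3 (50 nM or 3 nM final) for 16 h at 37 C. CCF4 beta-lactamase fluorescence was read; Hill fits gave IC50.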
Chain of Vitamin D3 receptor (Homo sapiens) (P11473 whole entry, looked up): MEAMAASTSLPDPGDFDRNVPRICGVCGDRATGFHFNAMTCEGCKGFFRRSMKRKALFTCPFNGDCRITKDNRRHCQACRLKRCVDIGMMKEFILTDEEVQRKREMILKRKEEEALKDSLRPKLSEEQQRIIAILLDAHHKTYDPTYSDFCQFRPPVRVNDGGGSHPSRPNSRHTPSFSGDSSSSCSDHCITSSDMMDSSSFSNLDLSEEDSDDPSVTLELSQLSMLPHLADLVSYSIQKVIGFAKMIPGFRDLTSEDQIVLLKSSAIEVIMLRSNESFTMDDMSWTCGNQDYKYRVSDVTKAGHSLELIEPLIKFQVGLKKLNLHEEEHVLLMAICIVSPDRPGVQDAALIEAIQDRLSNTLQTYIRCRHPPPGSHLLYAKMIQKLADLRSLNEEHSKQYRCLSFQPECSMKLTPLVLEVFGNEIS

Assay [17] shares this target. Briefly: qHTS assay for small molecule agonists of vitamin D receptor signaling (AID 588543; calls by dose curve;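 also: 0% = DMSO basal and 100% = reference agonist control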). The gist of the method: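 β-lactamase reporter, VDR-UAS-bla HEK293T, agonist mode. Cells plated 5 h at 37 °C, compound titration 16 h at 37 °C, CCF4 dye 2 h RT, ratio 460/530 nm. Hill fit → EC50, efficacy vs 50 nM 1α,25-(OH)2D3.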
Assay [18] deals with Peroxisome proliferator-activated receptor gamma (Homo sapiens) (UniProt P37231). The experiment in a line: qHTS assay for small molecule antagonists of peroxisome proliferator-activated receptor gamma signaling (AID 588537; active = well fitted inhibition curve with a large enough effect in the signal ratio, with a control signal flat, not every such curve was filed as active; the % refers to the signal ratio;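 also: reporter cells co-stimulated with 50 nM rosiglitazone agonist during compound treatment; % of control where 0% means no effect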). A digest of the protocol: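 Compounds are tested as concentration series for inhibition of rosiglitazone-driven (50 nM) reporter expression in GeneBLAzer PPAR-gamma-UAS-bla HEK293 cells. After 16 h at 37 C, CCF4 substrate is added for 2 h at room temperature and blue/green fluorescence is measured.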

Chain of Peroxisome proliferator-activated receptor delta (Homo sapiens) (Q03181 whole entry, looked up): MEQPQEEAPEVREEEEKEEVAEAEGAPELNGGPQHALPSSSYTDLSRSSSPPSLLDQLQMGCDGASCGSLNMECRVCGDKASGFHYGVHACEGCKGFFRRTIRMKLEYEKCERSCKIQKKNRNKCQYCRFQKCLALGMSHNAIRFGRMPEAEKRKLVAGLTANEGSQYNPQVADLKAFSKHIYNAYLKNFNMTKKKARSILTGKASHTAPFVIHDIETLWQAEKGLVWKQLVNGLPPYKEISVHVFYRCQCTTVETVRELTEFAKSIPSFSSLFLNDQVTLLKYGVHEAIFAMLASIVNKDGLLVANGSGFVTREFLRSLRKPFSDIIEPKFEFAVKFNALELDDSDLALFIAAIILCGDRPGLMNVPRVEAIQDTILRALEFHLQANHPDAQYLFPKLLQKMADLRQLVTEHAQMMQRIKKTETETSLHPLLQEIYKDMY
Chain of Glucocorticoid receptor (Homo sapiens) (P04150 whole entry, looked up): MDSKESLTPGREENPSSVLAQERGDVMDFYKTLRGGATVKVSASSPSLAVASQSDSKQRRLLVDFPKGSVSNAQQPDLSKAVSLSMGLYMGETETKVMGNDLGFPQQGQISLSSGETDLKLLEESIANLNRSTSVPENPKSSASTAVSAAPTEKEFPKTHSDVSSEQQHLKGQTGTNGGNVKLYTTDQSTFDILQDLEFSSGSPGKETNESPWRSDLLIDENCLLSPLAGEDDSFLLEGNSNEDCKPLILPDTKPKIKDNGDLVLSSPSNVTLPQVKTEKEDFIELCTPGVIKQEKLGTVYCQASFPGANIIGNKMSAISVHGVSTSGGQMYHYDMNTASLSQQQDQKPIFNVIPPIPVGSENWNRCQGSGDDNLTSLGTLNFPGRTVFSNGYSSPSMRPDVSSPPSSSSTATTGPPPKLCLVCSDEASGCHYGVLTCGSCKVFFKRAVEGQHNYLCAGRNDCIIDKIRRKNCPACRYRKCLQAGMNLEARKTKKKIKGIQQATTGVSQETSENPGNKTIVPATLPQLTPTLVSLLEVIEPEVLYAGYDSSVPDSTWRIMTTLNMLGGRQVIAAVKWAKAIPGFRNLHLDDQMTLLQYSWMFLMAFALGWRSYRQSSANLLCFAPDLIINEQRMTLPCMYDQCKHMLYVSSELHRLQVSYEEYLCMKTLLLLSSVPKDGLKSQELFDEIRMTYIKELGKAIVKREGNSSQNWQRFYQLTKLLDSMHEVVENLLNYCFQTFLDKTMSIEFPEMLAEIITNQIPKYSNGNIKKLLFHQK
Chain of Bile acid receptor (Homo sapiens) (Q96RI1 whole entry, looked up): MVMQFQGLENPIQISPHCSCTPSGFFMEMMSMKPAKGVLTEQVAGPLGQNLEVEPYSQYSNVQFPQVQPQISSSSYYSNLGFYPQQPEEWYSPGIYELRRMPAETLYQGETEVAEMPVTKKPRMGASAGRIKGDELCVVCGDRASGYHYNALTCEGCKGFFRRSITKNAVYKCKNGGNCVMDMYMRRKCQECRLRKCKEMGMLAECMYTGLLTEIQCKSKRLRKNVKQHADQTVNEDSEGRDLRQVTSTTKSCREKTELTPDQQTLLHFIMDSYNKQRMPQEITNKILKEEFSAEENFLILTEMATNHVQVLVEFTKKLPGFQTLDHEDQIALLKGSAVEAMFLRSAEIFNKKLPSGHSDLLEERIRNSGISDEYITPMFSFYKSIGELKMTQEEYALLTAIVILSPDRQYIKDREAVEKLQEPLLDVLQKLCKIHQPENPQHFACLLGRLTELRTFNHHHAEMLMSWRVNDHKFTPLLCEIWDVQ

`CC#N`: the Potency result in assay [1], in assay [2], in [4], in [5], in [8] and in assay [13] was “inactive” throughout. The molecule was classed as inactive in [3], in assay [6], in [7], in assay [9] and in assay [11]. In addition, the activation in assay [10] is -2.4% (inactive). Besides, the max response in assay [12] worked out at 21.5%.

`Cc1cc(C)c(N)cc1C`: the Potency result in assay [1], in assay [2], in [14], in assay [4], in assay [5] and in assay [8] was “inactive” throughout. For the same molecule, the outcome in assay [3], in assay [6], in assay [7], in [9], in assay [11] and in assay [15] was inactive. Further, the molecule was called inactive in assay [16] and in assay [17]. Moreover, the activation in [10] is 5.44% (inactive). In addition, the max response in assay [12] worked out at 2.74%.

In the case of `CCc1ccccc1`, the Potency result in assay [1], in assay [2], in assay [14], in [4], in assay [5] and in assay [8] was “inactive” each time. Moreover, the Potency entry in assay [13] is “inactive”. Further, the molecule was called inactive in assay [6], in [7], in assay [11], in [15], in assay [16] and in [17]. Besides, in [10], the activation is -5.09% (inactive). The max response in assay [12] came out at 15%.

Take `CN(C)CCCCl`: the Potency entry in assay [1], in assay [14], in assay [4], in [5] and in [8] was “inactive” each time. For the same molecule, the molecule was classed as inactive in assay [6], in [7], in assay [9], in [16] and in assay [17]. Also, in assay [10], the activation was 13.4% (inactive).

As for `COc1ccc(OC)cc1`, the Potency result in assay [1], in [14], in assay [4], in assay [5], in assay [8] and in [13] was “inactive” in each case. Besides, the call in assay [3], in assay [6], in assay [7], in assay [11], in assay [15] and in assay [16] was inactive. Also, the result in [17] was inactive. Further, in [10], the activation was -0.922% (inactive). For the same molecule, in assay [12], the max response is -6.1%.

On to `CNC(=O)c1ccccc1`, for which the Potency result in assay [1], in [2], in [14], in assay [4], in assay [5] and in [8] was “inactive” throughout. For the same molecule, the Potency entry in assay [13] is “inactive”. For the same molecule, the result in assay [3], in [6], in assay [7], in assay [9], in [15] and in assay [18] was inactive. Moreover, the call in assay [16] and in assay [17] was inactive. For the same molecule, the activation in [10] is -1.59% (inactive). The max response in assay [12] was found to be 1.71%.

Regarding `CC(=O)OC(C)C`, the Potency entry in assay [1], in assay [2], in assay [14], in [4], in assay [5] and in assay [8] was “inactive” throughout. In addition, the molecule was called inactive in assay [3], in [6], in [7], in assay [9], in assay [11] and in assay [15]. In addition, the outcome in assay [16] and in assay [17] was inactive. The activation in assay [10] is 0.131% (inactive). In addition, the max response in assay [12] was -28.9%.

Take `C/C=C1\CC2C=CC1C2` (stereo not drawn): the Potency result in assay [1], in assay [14], in assay [4], in [5], in [8] and in assay [13] was “inactive” throughout. The molecule was called inactive in assay [3], in [6], in assay [7], in assay [9], in assay [18] and in assay [16]. Moreover, in [10], the activation is 1.02% (inactive). Further, the max response in [12] was -0.443%.

On to `Cc1ccc(C#N)cc1`, for which the Potency result in [1], in [2], in assay [14], in assay [4], in assay [5] and in [8] was “inactive” throughout. Moreover, the outcome in [3], in assay [6], in assay [7], in assay [9], in [11] and in assay [15] was inactive. In addition, the outcome in assay [18], in assay [16] and in assay [17] was inactive. Besides, the activation in assay [10] is -8.98% (inactive). The max response in assay [12] was -7.41%.

For `NC(N)=S`, the Potency result in assay [1], in assay [2], in assay [14], in assay [4], in assay [5] and in [8] was “inactive” each time. The molecule was called inactive in assay [3], in assay [6], in assay [7], in [9], in [18] and in [16]. Moreover, the molecule was classed as inactive in assay [17]. In addition, the activation in assay [10] was 1.8% (inactive).
